Test results from PubChem BioAssay (EPA / NIEHS).
Records with an inconclusive call do not appear. Active and inactive are the calls of the source. How the source made its calls, unless noted: active means hit-call score of the fitted dose curve at least 0.9, where 1 is the maximum; inactive means score below 0.9.

Key:
[1] = UKN5_HCS_SBAD2_neurite_outgrowth: University of Konstanz (UKN) Leist Lab Neurite Outgrowth Assay in human iPSC-derived immature Dorsal Root Ganglia Neurons (UKN5) (AID 2284070); conditions: actives raise or lower the signal
Procedure, shortened: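 SBAD2 neurons, 24 h compound treatment, calcein-AM neurite area via HCS imaging; DMSO baseline, gain or loss of signal.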

[2] = CCTE_Shafer_MEA_dev_AB: CCTE's Alamar Blue Assay for Cytotoxicity in the Neural Network Formation Assay, Shafer Lab (AID 2284083; active means hit-call score of the fitted dose curve at least 0.9, where 1 is the maximum;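 further: resazurin reduction fluorescence as viability of cultured neurons; twelve days of exposure from plating with re-dosing on DIV 5 and 9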)
Procedure, shortened: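 Rat cortical primary cultures, 1.5 x 10^5 cells/well on MEA; continuous compound exposure over 12 days of network development, re-dosed with full medium change DIV 5 and 9. Alamar Blue fluorescence; loss of signal = cytotoxicity vs DMSO baseline.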

[3] = CCTE_Shafer_MEA_dev_mutual_information_norm: CCTE's Neural Network Formation Assay for Mutual Information Normalization, Shafer Lab (AID 2284091)
Procedure, shortened: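 Primary rat cortical neurons on PEI-coated 48-well MEA plates, 1.5 x 10^5 cells/well, exposed from day 0 through day 12 with re-dosing at DIV 5 and 9. Mutual information between electrodes recorded days 5, 7, 9, 12; trapezoidal AUC, loss-of-signal fit versus DMSO.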

[4] = CCTE_Shafer_MEA_dev_correlation_coefficient_mean: CCTE's Neural Network Formation Assay for Mean Correlation Coefficient, Shafer Lab (AID 2284093);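 further: well mean pairwise spike train correlation integrated as AUC over recording days 5 to 12; potency fitted for loss of correlation relative to DMSO vehicle wells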
Procedure, shortened: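 Rat cortical cultures, 1.5 x 10^5 cells/well, dosed from day 0 for 12 days. Spontaneous spikes recorded DIV 5/7/9/12; electrode-pair correlation coefficients averaged, AUC taken. Fit in loss direction vs DMSO.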

[5] = UKN2_HCS_IMR90_neural_migration: University of Konstanz (UKN) Leist Lab Neural Crest Cell Migration Assay in human induced IMR90 Pluripotent Stem Cells (UKN2) (AID 2284204); conditions: actives raise or lower the signal
Procedure, shortened: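 iPSC-derived IMR90 neural crest cells seeded around stoppers on PLO/laminin/fibronectin; migration started in N2-S medium with EGF/FGF, compounds added after 24 h for 24 h. Migration into cell-free area imaged after calcein-AM/Hoechst staining; bidirectional fit versus DMSO.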

[6] = UKN4_HCS_LUHMES_neurite_outgrowth: University of Konstanz (UKN) Leist Lab Neurite Outgrowth Assay in human LUHMES cells (UKN4) (AID 2284206); conditions: actives raise or lower the signal
Procedure, shortened: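 2-day-differentiated LUHMES, 24 h cpd exposure, live calcein-AM + H-33342 stain, HCS fluorescence imaging of neurite area; DMSO = baseline, bidirectional fit.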

[7] = IUF_NPC1b_proliferation_BrdU_72hr: Leibniz Research Institute for Environmental Medicine (IUF) 72-hour Neural Progenitor Cell Bromodeoxyuridine (BrdU) Proliferation Assay (NPC1b) (AID 2284207)
Procedure, shortened: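 BrdU luminescence ELISA quantified DNA synthesis over the last 16 h of a 72 h exposure, fitted against DMSO. Primary hNPC spheres from gestational week 16-19 cortex grown with EGF/FGF at 37C, pH 7.2-7.6.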

[8] = IUF_NPC1a_proliferation_area_72hr: Leibniz Research Institute for Environmental Medicine (IUF) 72-hour Neural Progenitor Cell Proliferation Area Assay (NPC1a) (AID 2284208)
Procedure, shortened: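 hNPC spheres (human fetal cortex, GW 16-19), one per poly-Hema U-bottom well; EGF+FGF medium; dosed day 0, no re-dosing; 72 h, 37C, 5% CO2; phase-contrast sphere area; DMSO = baseline; minus-GF = positive ctrl.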

[9] = IUF_NPC1_viability_72hr: Viability Assessment at 72 hours in the Leibniz Research Institute for Environmental Medicine (IUF) Neural Progenitor Cell Proliferation Assay (NPC1) (AID 2284209)
Procedure, shortened: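 Each well receives one 0.3 mm progenitor sphere from fetal brain cortex; test chemical is added at plating and left three days. Viability comes from alamar blue fluorescence, multiplexed with LDH and BrdU readouts in the same well.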

[10] = UKN4_HCS_LUHMES_cell_viability: Viability Assessment in the University of Konstanz (UKN) Leist Lab Neurite Outgrowth Assay in human LUHMES cells (UKN4) (AID 2284232)
Procedure, shortened: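 Human dopaminergic-model LUHMES neurons were exposed to chemicals for 24 h after a 2-day differentiation. Viability was scored by imaging Hoechst H-33342 staining, with activity fitted in both directions relative to DMSO controls.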

[11] = UKN2_HCS_IMR90_cell_viability: Viability Assessment in the University of Konstanz (UKN) Leist Lab Neural Crest Cell Migration Assay in human induced IMR90 Pluripotent Stem Cells (UKN2) (AID 2284233);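 further: viability of neural crest cells differentiated from IMR90 iPSC measured by calcein-AM fluorescence imaging; cells exposed to compound for 24 h after a 24 h migration phase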
Procedure, shortened: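 Neural crest cells derived from IMR90 iPSC migrate into a stopper-free zone for 24 h in EGF/FGF medium, then are exposed to compound for 24 h. Viability assessed by calcein-AM and Hoechst staining with high-content imaging, fitted bidirectionally versus DMSO.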

[12] = IUF_NPC2a_radial_glia_migration_120hr: Leibniz Research Institute for Environmental Medicine (IUF) 120-hour Neural Progenitor Cell Migration Assay for Radial Glia Migration (NPC2a) (AID 2284298)
Procedure, shortened: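 Hoechst-stained nuclei imaged at 120 h; algorithm maps sphere core by densest nuclei, sets migration edge at density threshold, gives radial glia migration distance (um) per well vs DMSO. hNPC spheres (0.3 mm), PDL/laminin, DMEM/F12 3:1 + 1% N2.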

[13] = IUF_NPC2a_radial_glia_migration_72hr: Leibniz Research Institute for Environmental Medicine (IUF) 72-hour Neural Progenitor Cell Migration Assay for Radial Glia Migration (NPC2a) (AID 2284299)
Procedure, shortened: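 Migration out of plated human neural progenitor spheres is scored at 72 h as the distance in um from the sphere core edge to the edge of the migration area. Values are the mean of four manual measurements per well, normalised to DMSO.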

[14] = IUF_NPC3_neuronal_differentiation_120hr: Leibniz Research Institute for Environmental Medicine (IUF) 120-hour Neuronal Differentiation Assay (NPC3) (AID 2284301)
Procedure, shortened: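 Human fetal (GW 16-19) neural progenitor spheres (0.3 mm) plated on poly-D-lysine/laminin in N2 differentiation medium, exposed 120 h at 37C with half-medium renewal day 3; 7 concentrations. TUBB3+ cells as % of Hoechst nuclei, CNN-identified; DMSO baseline.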

[15] = IUF_NPC4_neurite_length_120hr: Leibniz Research Institute for Environmental Medicine (IUF) 120-hour Neuronal Morphology Assay for Neurite Length (NPC4) (AID 2284302)
Procedure, shortened: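 Human fetal neural progenitor spheres (0.3 mm) plated on poly-D-lysine/laminin in N2 differentiation medium, exposed from day 0 for 120 h with half-medium refresh at day 3, 37C. Mean neurite length (um) of TUBB3-positive neurons from skeletonized immunostaining images; DMSO ≤0.1%.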

[16] = IUF_NPC5_oligodendrocyte_differentiation_120hr: Leibniz Research Institute for Environmental Medicine (IUF) 120-hour Oligodendrocyte Differentiation Assay (NPC5) (AID 2284304; active means hit-call score of the fitted dose curve at least 0.9, where 1 is the maximum;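 further: primary human fetal neural progenitor spheres plated to migrate and differentiate; share of O4-positive cells among Hoechst nuclei found by CNN image analysis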)
Procedure, shortened: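 hNPC spheres, fetal cortex GW 16-19; PDL/laminin, DMEM:F12 3:1 + 1% N2, 37C/5% CO2; 7 concentrations + solvent control, 5 d exposure, half-change day 3. Readout: %O4+ of Hoechst+ nuclei in migration area, CNN classification; DMSO baseline.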

[17] = IUF_NPC4_neurite_area_120hr: Leibniz Research Institute for Environmental Medicine (IUF) 120-hour Neuronal Morphology Assay for Neurite Area (NPC4) (AID 2284305; active means hit-call score of the fitted dose curve at least 0.9, where 1 is the maximum)
Procedure, shortened: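 Human fetal neural progenitor spheres (0.3 mm) plated on poly-D-lysine/laminin in N2 differentiation medium, exposed 120 h (7 concentrations, DMSO ≤0.1%, half-medium refresh day 3). Fixed, TUBB3 immunostained; mean neurite area per neuron by Omnisphero skeletonization.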

[18] = IUF_NPC2-5_cytotoxicity_120hr: Cytotoxicity Assessment at 120 hours in the Leibniz Research Institute for Environmental Medicine (IUF) Neural Progenitor Cell Migration and Differentiation Assay (NPC2-5) (AID 2284307; active means hit-call score of the fitted dose curve at least 0.9, where 1 is the maximum)
Procedure, shortened: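 hNPC spheres on PDL/laminin, N2 medium, 37C; 7 concs + solvent control, DMSO ≤0.1%; 5-day exposure, half medium changed day 3. LDH in supernatant at 120 h, resazurin→resorufin fluorescence, gain-of-signal.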

[19] = IUF_NPC2-5_cell_number_120hr: Cell Number Assessment at 120 hours in the Leibniz Research Institute for Environmental Medicine (IUF) Neural Progenitor Cell Migration and Differentiation Assay (NPC2-5) (AID 2284308);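 further: count of Hoechst-stained nuclei in migration zone around plated human neural progenitor spheres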
Procedure, shortened: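 Hoechst-stained nuclei within the migration area were counted by automated high content imaging after 120 h. Single hNPC spheres differentiated on poly-D-lysine/laminin in DMEM/F12 (3:1) with 1% N2, compound present throughout, DMSO ≤0.1%.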

[20] = IUF_NPC2-5_viability_120hr: Viability Assessment at 120 hours in the Leibniz Research Institute for Environmental Medicine (IUF) Neural Progenitor Cell Migration and Differentiation Assay (NPC2-5) (AID 2284312)
Procedure, shortened: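 Human fetal neural progenitor spheres (0.3 mm) plated on poly-D-lysine/laminin in N2 differentiation medium, exposed 120 h with half-medium refresh at day 3. Viability by alamar blue resazurin fluorescence; 7 concentrations, DMSO max 0.1%.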

[21] = IUF_NPC1_cytotoxicity_72hr: Cytotoxicity Assessment at 72 hours in the Leibniz Research Institute for Environmental Medicine (IUF) Neural Progenitor Cell Proliferation Assay (NPC1) (AID 2284332; active means hit-call score of the fitted dose curve at least 0.9, where 1 is the maximum;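 further: rising LDH signal means more cytotoxicity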)
Procedure, shortened: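 hNPC spheres (fetal brain, gestational week 16-19) grown under proliferative EGF/FGF conditions, pH 7.2-7.6, were treated continuously for 72 h. Cytotoxicity came from LDH-coupled resazurin fluorescence in each well's supernatant.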

Measured: AC50

Brc1ccc(Oc2cc(Br)c(Br)cc2Br)c(Br)c1
inactive: [1] | [3] | [5] | [7] | [8] | [9] | [10] | [11] | [12] | [13] | [14] | [15] | [16] | [17] | [18] | [19] | [20] | [21]
active: [2] 13.6 µM | [4] 10 µM | [6] 13.4 µM
